tim23-1 inh = growth inhibitors of tim23-1 mutant yeast; S. cerevisiae tim23-1 growth, BacTiter-Glo luminescence, 24 h; 330,000 compounds, 1.3% hits; inhibition, % at 20 µM;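 active means growth inhibition of the mutant yeast at or above 50%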;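 further: temperature-sensitive mutant grown at 25 °C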
TIM10 inh = growth inhibitors of TIM10 yeast strain | S. cerevisiae TIM10 strain growth, BacTiter-Glo luminescence, 24 h | inhibition, % at 10 µM | 330,000 compounds, 1.4% hits | AID 463195;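 active means inhibition of 40% or more at the single tested concentration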;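 further: wild-type TIM10 isogenic control strain grown at permissive 25 °C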
PfHsp90 set2 = growth inhibition of yeast expressing Plasmodium Hsp90 | 310,000 compounds, 0.32% hits | inhibition, % at 9.4 µM | S. cerevisiae expressing PfHsp90, BacTiter-Glo ATP, 48 h; yeast lacking PDR1 and PDR3 efflux regulators | AID 504621;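 active means every replicate shows inhibition above about 80%, whatever the replicate mean, limit read from the data; inconclusive means mean inhibition reaches the set limit but some replicate falls short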
tim10-1 inh = inhibits growth of tim10-1 mutant yeast | S. cerevisiae tim10-1 ts strain growth, BacTiter-Glo, 24 h | inhibition, % at 20 µM | 330,000 compounds, 2.2% hits;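 active means inhibition of at least 40%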;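 further: mutant grown at 25 °C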
Rce1 inh = blocks yeast Ras-converting enzyme; yeast membranes, quenched prenylated peptide cleavage fluorescence; calls only; 290,000 compounds, 0.27% hits;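 active means fall in fluorescence gain of 50% or more versus controls, with final raw signal at or below 3038400; inconclusive means same 50% fall but final raw signal above 3038400; inactive means fall in fluorescence gain under 50%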
Target sequence (Q03530 whole entry, looked up): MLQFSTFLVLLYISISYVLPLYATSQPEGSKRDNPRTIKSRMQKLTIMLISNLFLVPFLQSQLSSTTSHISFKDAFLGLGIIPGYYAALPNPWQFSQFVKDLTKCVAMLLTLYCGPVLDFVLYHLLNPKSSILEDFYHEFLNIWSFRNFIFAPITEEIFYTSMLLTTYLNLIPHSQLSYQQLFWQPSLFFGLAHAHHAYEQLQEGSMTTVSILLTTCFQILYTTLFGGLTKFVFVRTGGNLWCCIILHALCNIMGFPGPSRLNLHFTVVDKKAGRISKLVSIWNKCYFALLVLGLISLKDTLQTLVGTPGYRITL
TIM10 conf = confirmation of TIM10 yeast growth inhibitors; shares compounds with TIM10 inh; S. cerevisiae tim10 strain growth, BacTiter-Glo luminescence, 24 h; inhibition, % at 10 µM; 4,600 compounds, 63% hits;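 active means inhibition of yeast growth at or above a set limit in either of two replicates at 10 µM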; further: this counterscreen used the strain with wild-type TIM10
Large screens that a line does not name were inactive (follow-up assays come after a bar, where shown). An excerpt weighted towards active compounds, which were near 3.7% of everything screened.

Cc1cc(NC(=O)c2ccccc2)sc1C	TIM10 inh 52 | TIM10 conf 42
O=C1CCC(C(=O)OCC(=O)N2N=C3/C(=C/c4ccccc4)CCCC3C2c2ccccc2)N1 (stereo not given)	TIM10 inh 42 (no result: PfHsp90 set2) | TIM10 conf inactive
S=C(Nc1ccccc1)N1CCc2ccccc21	none
CCCc1ccc(Oc2cn[nH]c2-c2ccc(O)c(C)c2O)cc1	TIM10 inh 71, PfHsp90 set2 142 | TIM10 conf 71
O=C(Nc1ccc(Cl)cn1)c1ccc(Oc2ccccc2)cc1	TIM10 inh 75 (no result: Rce1 inh) | TIM10 conf inactive
N/C(=N\OC(=O)c1ccc(Cl)cc1Cl)c1ccncc1	none
O=C(Nc1ccc2c(c1)ncn2-c1ccccc1)c1ccco1	TIM10 inh 51 | TIM10 conf 50
CNc1snc(C)c1C(=O)OCC(=O)N(C)Cc1ccccc1	none (no result: Rce1 inh)
N=c1oc2ccccc2cc1C(=O)Nc1cccc(F)c1	TIM10 inh 40 | TIM10 conf inactive
CC(=O)Oc1cccc(N2C(=O)c3ccc(C(=O)Nc4c[nH]c(=O)[nH]c4=O)cc3C2=O)c1	none
O=C(CCN1CCCCCC1)c1ccccc1	none (no result: Rce1 inh)
OC(COc1cccc2ccccc12)CN1CCN(c2ccc(Cl)cc2)CC1 (stereo not given)	none
CC(C)(C)c1nnc(N/N=C/c2ccc(Br)cc2)n(N)c1=O	none
CSc1cc(-c2ccc(Cl)cc2)c(C(=O)NN)s1	TIM10 inh 44 (no result: PfHsp90 set2) | TIM10 conf 27
Cc1ccc(Oc2ccc(Cl)cc2N)cc1	none (no result: Rce1 inh)
CC1=NNC(=O)/C1=C\c1cn(-c2ccccc2)nc1-c1cccs1	TIM10 inh 88, PfHsp90 set2 110 | TIM10 conf 84
CC(Sc1nnnn1-c1ccc(Cl)cc1)C(=O)NCC(=O)Nc1ccc(F)c(F)c1F (stereo not given)	none
O=C(NC1CCCC1)C(c1ccco1)N(C(=O)c1ccco1)c1ccccc1 (stereo not given)	none
Cc1cc(C)cc(OCC(=O)OCC(=O)Nc2cc(C)nn2-c2ccccc2)c1	TIM10 inh 83 (no result: Rce1 inh) | TIM10 conf inactive
COCCNC(=S)N/N=C/c1c2ccccc2cc2ccccc12	TIM10 inh 41 | TIM10 conf 37
CN1CCN(C2=C(NS(=O)(=O)c3cccs3)C(=O)c3ccccc3C2=O)CC1	none
N/C(=N\OC(=O)c1ccccc1Cl)c1ccncc1	none (no result: PfHsp90 set2)
Cc1ccc(N(CCC#N)C(=O)COC(=O)C2CCN(S(=O)(=O)c3ccc(C)c(C)c3)CC2)cc1	none
O=C(Cn1ccc(C(F)(F)F)n1)N=Nc1c(O)[nH]c2ccccc12	none
O=C(Nc1ccc(N2CCN(C(=O)c3ccccc3)CC2)c(Cl)c1)c1ccco1	TIM10 inh 45 | TIM10 conf 36
CC(=O)N1N=C(c2ccc(C)c([N+](=O)[O-])c2)OC1(C)C	none
CCOc1ccc(NC(=O)C2CCCN(S(=O)(=O)c3ccc4c(c3)CC(C)N4C(C)=O)C2)cc1 (stereo not given)	none
O=C(c1ccccc1)c1cccc(NC(=O)c2ccco2)c1	TIM10 inh 53 | TIM10 conf 60
CCn1c2ccccc2c2cc(/C=N/NC(=O)c3ccncc3)ccc21	none
CCc1ccc(N(C(=O)c2ccco2)C(C(=O)NC2CCCC2)c2ccco2)cc1 (stereo not given)	TIM10 inh 42 | TIM10 conf inactive
CC(C)N1CCc2c(sc(NC(=O)c3ccc([N+](=O)[O-])o3)c2C(N)=O)C1	none
CCOc1ccccc1NC(=O)CN1C(=O)C(=O)N(Cc2ccco2)C1=O	none
CC(C)/C=C(/C(=O)c1ccc(Cl)cc1Cl)n1cncn1	TIM10 inh 42 | TIM10 conf inactive
COc1ccc(C(=O)/C=C/C(=O)N(Cc2ccc(F)cc2)C(C(=O)NC2CCCCC2)c2ccncc2)c(O)c1 (stereo not given)	TIM10 inh 44 | TIM10 conf inactive
O=C(COc1ccccc1Cl)Nc1cc(NC(=O)COc2ccccc2Cl)cc(C(=O)O)c1	none
Cc1ccccc1-n1c(-c2csc3ccccc23)n[nH]c1=S	TIM10 inh 40 | TIM10 conf inactive
COc1ccc(C(=O)NCC(=O)Nc2ccc(F)cc2)cc1OC	TIM10 inh 50 | TIM10 conf inactive
CCOc1c(OC(C)=O)ccc(/C=C/c2ccc3cccc(OC(C)=O)c3n2)c1[N+](=O)[O-]	none
Cc1c(C(=O)N2CCN(S(=O)(=O)c3ccccc3)CC2)oc2ccccc12	TIM10 inh 47 (no result: Rce1 inh) | TIM10 conf 32
O=C(Nc1ccc(-c2cn3ccsc3n2)cc1)C1CC1	TIM10 inh 57 | TIM10 conf inactive
COc1ccc(CNC(=O)CSc2cccc3cccnc23)cc1	TIM10 inh 51 | TIM10 conf inactive
O=C(CNS(=O)(=O)c1ccc(Br)s1)NCC1COc2ccccc2O1 (stereo not given)	TIM10 inh 61 (no result: PfHsp90 set2) | TIM10 conf 49
O=C(Nc1ccc(C(F)(F)F)cc1)c1cc(S(=O)(=O)NCC2COc3ccccc3O2)ccc1F (stereo not given)	TIM10 inh 42 | TIM10 conf 45
O=C(Oc1coc(CSc2ncccn2)cc1=O)c1ccc(Br)o1	TIM10 inh 44 | TIM10 conf inactive
Cc1ccc(NC(=O)c2cccs2)cc1[N+](=O)[O-]	TIM10 inh 45 | TIM10 conf inactive
COc1cccc2cc(/C(=N/O)c3ccccc3)oc12	TIM10 inh 55 | TIM10 conf 42
CN(C)c1nc(-c2ccccc2)c2cnn(Cc3ccccc3)c2n1	none
O=C(O)c1cc(-c2ccco2)nc2cc3ccccc3cc12	none
CC1CC(C)CN(S(=O)(=O)c2cc3c(cc2Cl)NC(=O)CO3)C1 (stereo not given)	none
COc1ccc(NC(=O)CN(C)C(=O)c2ccc(OCc3ccccc3)c(OC)c2)cc1	none (no result: Rce1 inh)
Cc1cc(C)nc(N/N=C/c2ccccc2OCc2cccc(Br)c2)n1	TIM10 inh 48 | TIM10 conf inactive
Cc1ccc(OCC(=O)NNC(=O)CSC(=S)N2CCCC2)cc1	none (no result: PfHsp90 set2, Rce1 inh)
CSc1nc(C)cc(Oc2ccccc2)n1	none
Fc1ccc(CNCC2CCCO2)cc1 (stereo not given)	TIM10 inh 97 | TIM10 conf inactive
O=C(Nc1ccc(CN2CCOCC2)cc1)c1ccco1	none
CCc1ccc(N2C(=O)C(Cl)=C(Nc3ccc(C(=O)N4CCCC4)cc3)C2=O)cc1	TIM10 inh 50 (no result: PfHsp90 set2, Rce1 inh) | TIM10 conf 42
Cc1ccc(C(=O)Nc2ccc3c(c2)nc2n3CCSC2)cc1	TIM10 inh 63 | TIM10 conf 65
Cc1nn(Cc2ccccc2)c(C)c1C(=O)OCC(=O)c1cc(C)n(C2CC2)c1C	none
CSc1ccc(C(=O)C2CCCN(C(=O)c3ccc4c(c3)no[n+]4[O-])C2)cc1 (stereo not given)	TIM10 inh 46 | TIM10 conf 35
O=C(Nc1ccc(Cl)c([N+](=O)[O-])c1)C(Sc1ccccc1)c1ccccc1 (stereo not given)	TIM10 inh 42, Rce1 inh active | TIM10 conf 43
Cc1ccc(C(=O)Cn2c(C(=O)/C=C/c3ccccc3)nc3ccccc32)cc1	TIM10 inh 43 (no result: PfHsp90 set2) | TIM10 conf 33

Bioassay records from PubChem.
